NS1 inh: influenza NS1 inhibition. Potency, µM (series often up to 46.1 µM). 0.4% of 270,000 active. AID 2326; calls by dose curve; note: actives are rising curves; nearly all actives have a fitted effect of over 50% in size
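Recovery from NS1-induced slow growth read by OD600 in budding yeast switched to galactose assay medium (pH 6.0, -URA) at 1:100 dilution. Compound 23 nl per well; the matching strain lacking NS1 serves as control.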
AmpC inh detg: blocks E. coli AmpC beta-lactamase in detergent assay; AmpC hydrolysis of nitrocefin, absorbance 480 nm, 0.01% Triton; Potency, µM (series often up to 114 µM), usual class: inhibitors; 0.041% of 370,000 active; P00811; note: nearly all actives have a fitted effect of over 25% in size
Target sequence (P00811 whole entry, looked up): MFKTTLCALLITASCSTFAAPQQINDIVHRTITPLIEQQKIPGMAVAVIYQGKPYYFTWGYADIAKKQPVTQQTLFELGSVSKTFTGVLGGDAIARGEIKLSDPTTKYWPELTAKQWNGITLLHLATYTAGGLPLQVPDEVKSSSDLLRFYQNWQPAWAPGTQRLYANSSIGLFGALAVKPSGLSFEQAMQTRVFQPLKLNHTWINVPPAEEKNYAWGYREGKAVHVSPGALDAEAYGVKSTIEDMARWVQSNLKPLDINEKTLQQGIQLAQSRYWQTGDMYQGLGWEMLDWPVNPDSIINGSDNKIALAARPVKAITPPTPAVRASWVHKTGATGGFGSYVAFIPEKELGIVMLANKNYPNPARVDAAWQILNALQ
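20 mM phosphate pH 7.0 + 0.01% (detergent screen) or 0.0001% Triton X-100; 5.3 nM AmpC reagent; cpd preinc 15 min RT; nitrocefin (800 uM stock) to start; A480 q20 s × 4 min; Activity was normalised to no-enzyme and no-compound control wells.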
AmpC no deterg: inhibitors of E. coli AmpC beta-lactamase without detergent. AmpC nitrocefin hydrolysis, absorbance 480 nm, 0.0001% Triton. 0.52% of 330,000 active. P00811. Potency, µM (highest dose often 57.1 µM), actives largely listed as inhibitors; note: nearly all actives have a fitted effect of over 20% in size
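20 mM phosphate pH 7.0 + 0.01% (detergent screen) or 0.0001% Triton X-100; 5.3 nM AmpC reagent; cpd preinc 15 min RT; nitrocefin (800 uM stock) to start; A480 q20 s × 4 min; Activity was normalised to no-enzyme and no-compound control wells.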
Shiga toxin inh: Shiga toxin inhibition; Vero cells, Shiga toxin protein synthesis inhibition reporter; inhibition, % at 38.7 µM; 9.2% of 290,000 active; in the data active = inhibition mostly above about 28%, no sharp cut-off; inactive = mostly below about 43%
Cycloheximide cs: affects cycloheximide protein synthesis inhibition readout, counter-screen; AID 2314; max response, %; 12% of 300,000 active; cell reporter, cycloheximide protein synthesis inhibition counterscreen; in the data active = max response mostly above about 13%, no sharp cut-off; inactive = mostly below about 14%; note: read at 38.3 µM for the half of the compounds with a filed dose
Large screens that a line does not name were inactive. This excerpt belongs to a sample that is enriched for hits. Unless noted, calls come from the whole dose curve; as a rule, active = well fitted curve in the direction sought with a large enough effect; inconclusive = small, poorly fitted or top-dose-only effect, or another doubt; inactive = no such curve, though single readings can be large; an effect the other way counts as inactive or inconclusive.

O=C(COC(=O)c1ccc(O)cc1O)NC1CC1	none (no result: NS1 inh, Shiga toxin inh, Cycloheximide cs)
Cc1cc(C)c(NC(=O)Cn2c(=O)n(Cc3ccc(C(=O)NCc4ccco4)cc3)c(=O)c3sccc32)c(C)c1	none (no result: NS1 inh, AmpC no deterg, Shiga toxin inh, Cycloheximide cs)
Cc1cc(C)cc(NC(=O)N2CCC(N3CCCCC3)CC2)c1	none (no result: NS1 inh, AmpC no deterg, Shiga toxin inh, Cycloheximide cs)
O=C1CCCC(O)=C1N=Nc1ccc(Cl)c(Cl)c1	Cycloheximide cs 23 (no result: NS1 inh)
NS(=O)(=O)c1cc2c(cc1Cl)N[C@H](Cc1ccccc1)NS2(=O)=O	none (no result: AmpC inh detg, AmpC no deterg, Shiga toxin inh, Cycloheximide cs)
CCCCc1nc2cc(C(=O)N3CCC(O)CC3)ccc2o1	AmpC inh detg inconclusive, Shiga toxin inh 47, Cycloheximide cs 38
Cc1ccc(NC(=O)Nc2ccccc2CC[N+](=O)[O-])cc1	Cycloheximide cs 16 (no result: NS1 inh)
CC(C)(C)n1ncc2c(=O)n(CC(=O)NCc3ccc(F)cc3)cnc21	Shiga toxin inh 54.5, Cycloheximide cs 27.0
COc1cccc(C(=O)CC2(O)C(=O)Nc3ccc(Cl)cc32)c1 (configuration not stated)	none (no result: NS1 inh, AmpC no deterg, Shiga toxin inh, Cycloheximide cs)
O=C(Nc1nc2ccc(S(=O)(=O)N3CCCC3)cc2s1)c1cccs1	none
COc1ccc(CC(=O)N[C@@H](CCSC)C(=O)N2CCC3(CC2)NCCc2[nH]cnc23)cc1	none
CCCc1nnc(NC(=O)c2cccnc2)s1	none
O=C(CSc1nc2ccc(Cl)cc2[nH]1)NCCc1ccc(Cl)cc1	Cycloheximide cs 37
O=C(c1cc(-c2ccc(F)cc2)on1)N1CCCc2ccccc21	Shiga toxin inh 63.8, Cycloheximide cs 45.9 (no result: NS1 inh)
CC1CCCCN1C(=O)COC(=O)/C=C/c1ccc2ccccc2n1 (configuration not stated)	Shiga toxin inh 48, Cycloheximide cs 48 (no result: NS1 inh)
Cc1csc(N2CCc3ccccc32)n1	Cycloheximide cs 22.9
Cc1c(NC(=O)c2cccnc2Cl)c(=O)n(-c2ccccc2)n1C	none
COc1ccc(/C(N)=N/OC(=O)CCC2CCCC2)cc1OC	Shiga toxin inh 57.9, Cycloheximide cs 22.5
Cc1ccc(NC(=O)C(Cc2ccccc2)NS(=O)(=O)c2ccc3c(c2)oc(=O)n3C)cc1F (configuration not stated)	none (no result: NS1 inh, AmpC no deterg, Shiga toxin inh, Cycloheximide cs)
Oc1ccccc1Nc1ncnc2c1oc1ccccc12	Cycloheximide cs 39
CC(=O)Nc1ccccc1C(=O)OCc1cccc(F)c1	Cycloheximide cs 26
COc1ccc(OCc2cc(C(=O)NCc3nc(C)cs3)no2)c(Cl)c1	Shiga toxin inh 98, Cycloheximide cs 52
C=CCOc1cccc(C(=O)N2CCCC(CCC(=O)NCc3ccccc3F)C2)c1 (configuration not stated)	Cycloheximide cs 29
C[C@H]1COC2=C1C(=O)C(=O)c1c2ccc2c1CCCC2(C)C	AmpC no deterg inconclusive, Shiga toxin inh 58.9, Cycloheximide cs 25.7
COCCCC1CCN(Cc2nc(-c3ccccc3)no2)CC1	Shiga toxin inh 76, Cycloheximide cs 23
O=C(COc1ccc(Cl)cc1Cl)Nc1cccnc1	Shiga toxin inh 86.3, Cycloheximide cs 45.5 (no result: NS1 inh)
Cc1nc(-c2nnc(-c3ccccc3)o2)c(C(F)(F)F)o1	Shiga toxin inh 49, Cycloheximide cs 28
CCOC(=O)C1=CN(CC)S(=O)(=O)NC1c1ccc(C(F)(F)F)cc1 (configuration not stated)	none (no result: NS1 inh, AmpC inh detg, Shiga toxin inh, Cycloheximide cs)
CC(C)OCCCNC(=O)Cn1ccc2cc(S(=O)(=O)N3CCCCC3)ccc21	none
COc1ccc(-c2csc(NC(=O)c3ccc(S(C)(=O)=O)cc3)n2)cc1	Shiga toxin inh 72, Cycloheximide cs 33
Cc1ccccc1-n1c(O)c(/C=N/NC(=O)c2ccccc2O)c(=O)[nH]c1=S	Shiga toxin inh 76, Cycloheximide cs 46
O=C(Cn1cnc2ccccc2c1=O)OCC(=O)c1ccc2c(c1)OCCO2	none
CC(Oc1ccccc1)C(=O)NNS(=O)(=O)c1ccc([N+](=O)[O-])cc1 (configuration not stated)	AmpC inh detg inconclusive
O=S(=O)(CCOc1ccccc1)c1nc2ccccc2[nH]1	Shiga toxin inh 22.7, Cycloheximide cs 18.1
Cc1ccc(C(=O)Nc2nnc(S(=O)(=O)N3CCc4ccccc43)s2)cc1	none (no result: NS1 inh, AmpC no deterg, Shiga toxin inh, Cycloheximide cs)
O=C(Nc1ccccc1C(=O)N/N=C/c1ccncc1)c1ccccc1	none (no result: NS1 inh)
O=C(NCc1cccc(Cl)c1)c1ccc(-c2csnn2)cc1	none
Cc1ncc([N+](=O)[O-])n1S(=O)(=O)c1cc(Br)ccc1Br	none (no result: Shiga toxin inh)
Cc1ccc(CN(C(=O)c2cc3ccccc3oc2=O)C2CCS(=O)(=O)C2)cc1 (configuration not stated)	Shiga toxin inh 73, Cycloheximide cs 39
COc1ccc(-c2nc(CN3CCN(Cc4ccccc4)CC3)c(C)o2)cc1	none
CC(C)CN1CCC(=O)N(C(CSc2ccc(Br)cc2)Cc2ccccc2)CC1 (configuration not stated)	none (no result: NS1 inh, AmpC inh detg, AmpC no deterg)
Cc1cccc(/C=C/C(=O)c2cc(Br)ccc(=O)c2O)c1	AmpC no deterg 31.6µM
COc1ccc(C(=O)Nc2ccc3oc(-c4cc(Cl)ccc4Cl)nc3c2)cc1Br	none (no result: NS1 inh, AmpC no deterg, Shiga toxin inh, Cycloheximide cs)
Cc1ccc(NC(=O)C(=O)C2C(=O)Nc3ccccc32)cc1 (configuration not stated)	Cycloheximide cs 10.9
CCCCc1nc2cc(C(=O)N(C)CCc3cn[nH]c3)ccc2o1	Shiga toxin inh 61, Cycloheximide cs 51
COC(=O)c1ccsc1NC(=O)CCc1ccccc1	Shiga toxin inh 65.0, Cycloheximide cs 48.3
Cc1ccc(-c2ccc(SCC(=O)N3CCCc4ccccc43)nn2)cc1	Shiga toxin inh 52.4, Cycloheximide cs 23.8
CCN(CC)c1ccc(/C=C2/C(=O)N(c3ccc([N+](=O)[O-])cc3)N=C2N2CCOCC2)cc1	AmpC inh detg inconclusive
CC1CCCCN1C(=O)CSc1nnc(-c2c[nH]c3ccccc23)o1 (configuration not stated)	Cycloheximide cs 27.8
COc1cccc(CNC(=O)c2ccc(C3SCCS3)cc2)c1	Cycloheximide cs 26.4
NC(=O)c1cc(S(=O)(=O)N2CCN(c3ccc(F)cc3)CC2)cs1	none (no result: NS1 inh, AmpC no deterg, Shiga toxin inh, Cycloheximide cs)
COc1ccc(CCNC(=O)CSC2=Nc3ccccc3C3=NC(CCC(=O)NCc4ccccc4)C(=O)N23)cc1OC (configuration not stated)	none (no result: NS1 inh, AmpC no deterg, Shiga toxin inh, Cycloheximide cs)
CCCSc1nnc2nc(C)cc(C)n12	none
CCOC(=O)c1cnn(-c2ccc(C(=O)Nc3cccc(C(C)=O)c3)cc2)c1N	none (no result: NS1 inh, AmpC no deterg, Shiga toxin inh, Cycloheximide cs)
O=C1OC(c2ccccc2)=N/C1=C\C=C\c1ccco1	none
O=[N+]([O-])c1ccc2nc(SCc3ccccc3Cl)sc2c1	none
CN(C)c1ccc(C2C3=C(CCCC3=O)OC3=C2C(=O)CCC3)cc1	none
CC1COC2=C1C(=O)C(=O)c1c2ccc2c1CCCC2(C)C (configuration not stated)	Shiga toxin inh 52.6 (no result: NS1 inh, AmpC inh detg, AmpC no deterg)
Sc1oc(-c2ccccc2)cc1C=Nc1ccccc1	Cycloheximide cs 30.4
Cc1[nH]c2ccccc2c1/C=N/NS(=O)(=O)c1ccccc1	AmpC inh detg inconclusive (no result: NS1 inh)
CN(c1ccccc1)S(=O)(=O)c1cccc(C(=O)Nc2ccc3c(c2)CCC3)c1	Shiga toxin inh 81.9, Cycloheximide cs 20.5
Cc1ccc(C(=O)NCCCN2CCOCC2)c(Cl)c1	Cycloheximide cs 17 (no result: Shiga toxin inh)
COc1cccc(C(=O)/C=C/Nc2ccc(NC(C)=O)cc2)c1	Cycloheximide cs 42
CCc1ccccc1NC(=O)C1CCN(c2nn3c(=O)cc(C)nc3s2)CC1	none (no result: NS1 inh, AmpC no deterg, Shiga toxin inh, Cycloheximide cs)
O=c1c2oc3nc4c(cc3c2ncn1CCCc1ccccc1)CCCC4	Shiga toxin inh 70, Cycloheximide cs 20
